Bioassay records (PubChem BioAssay)
GPT2 inhibitor: blocks human glutamate pyruvate transaminase 2 | Q8TD30 | Recombinant GPT2, coupled pyruvate oxidase/HRP Amplex Red fluorescence | Potency, µM (top dose mostly 57.7 µM), for inactives: top-dose activity change, negative = inhibition, actives largely listed as inhibitors | 100,000 tested, 0.25% active; further: nearly all actives have a fitted effect of over 60% in size
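Fluorescence read-out: pyruvate from GPT2 turnover coupled to pyruvate oxidase, HRP and Amplex Red (0.2mM ThPP, 0.2U/mL PO and HRP, 50uM Amplex final). Substrates 250uM a-KG, 2mM L-alanine; enzyme 10ng/uL; 30 min RT.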
FLuc inh: Photinus pyralis luciferase inhibition; P08659; purified P. pyralis luciferase, luminescence, biochemical; Potency, µM (top dose mostly 115 µM), actives largely listed as inhibitors; 76,000 tested, 2.5% active; AID 1347043; further: nearly all actives have a fitted effect of over 65% in size
Target sequence (P08659 whole entry, looked up): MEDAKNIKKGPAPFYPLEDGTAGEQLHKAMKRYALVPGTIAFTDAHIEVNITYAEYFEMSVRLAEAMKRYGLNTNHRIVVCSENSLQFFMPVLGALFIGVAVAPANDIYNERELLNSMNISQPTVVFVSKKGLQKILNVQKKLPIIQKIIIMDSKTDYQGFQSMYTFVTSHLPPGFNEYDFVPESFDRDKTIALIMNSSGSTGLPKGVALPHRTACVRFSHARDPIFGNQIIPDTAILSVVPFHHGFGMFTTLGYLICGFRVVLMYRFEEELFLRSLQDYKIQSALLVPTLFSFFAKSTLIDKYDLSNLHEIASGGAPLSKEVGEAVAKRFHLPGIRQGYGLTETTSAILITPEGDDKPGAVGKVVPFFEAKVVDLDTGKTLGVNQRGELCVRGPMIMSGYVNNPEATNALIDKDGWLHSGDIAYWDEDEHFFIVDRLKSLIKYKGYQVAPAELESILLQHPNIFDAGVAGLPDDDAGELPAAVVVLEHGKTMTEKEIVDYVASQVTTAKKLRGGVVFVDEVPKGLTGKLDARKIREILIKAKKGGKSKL
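Purified P. pyralis luciferase (10nM final) in 50mM Tris acetate pH 7.5, 10mM Mg acetate, 0.01% Tween-20, 0.05% BSA with 10uM D-luciferin and 10uM ATP. Compounds titrated qHTS. Luminescence imaged on CCD.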
HEK293 tox: HEK 293 cell cytotoxicity. 94,000 tested, 6.6% active. HEK 293 viability, ATP luminescence (CellTiter-Glo), 48-72 h. Potency, µM (titrated, usually from 115 µM), for inactives: at the top dose activity change, negative = cytotoxicity, most hits filed as inhibitors; further: nearly all actives have a fitted effect of over 60% in size
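Pintool-delivered compounds were incubated with HEK 293 cells (250 cells/well) at 37 degree Celsius for 48 or 72 hr. ATP-dependent luminescence (CellTiter-Glo) then reported remaining viable cells.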
hNpr1 antagonist: antagonists of human natriuretic peptide receptor Npr1; P16066; HEK293 hNpr1 GloSensor cGMP, ANP-stimulated luminescence; Potency, µM (top dose mostly 46.3 µM), for inactives: at the top dose activity change, negative = inhibition, usual class: inhibitors; 76,000 tested, 1.6% active; AID 1347048; calls by dose curve; further: nearly all actives have a fitted effect of over 60% in size
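HEK293 cells stably expressing human Npr1 and cGMP GloSensor pGS-40F, loaded 2 h with 2% GloSensor reagent, given compound 30 min at room temperature. Luminescence read before and 20 min after 0.1 nM hNppA.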
NIH3T3 tox: kills NIH 3T3 cells | 94,000 tested, 4.3% active | Potency, µM (highest dose often 96.7 µM), without a hit: at the top dose activity change, negative = cytotoxicity, most hits filed as inhibitors | NIH 3T3 viability, CellTiter-Glo ATP luminescence, 48-72 h; further: nearly all actives have a fitted effect of over 55% in size
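Cells were seeded at 400 per well, treated with pin-transferred compound, and kept 48 or 72 hr at 37 °C before CellTiter-Glo addition and luminescence imaging of cellular ATP.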
Starred values were filed as active, the others as inactive; i = inactive; ? = inconclusive; . = not tested or not shown; [ ] = another dose, or the depositor's remark. Hits are enriched below; roughly 10% of the tested compounds scored in any of these assays. Unless noted, the call rests on the fitted dose curve; in most records, active means well fitted curve in the direction sought with a large enough effect; inconclusive means small, poorly fitted or top-dose-only effect, or another doubt; inactive means no such curve, though single readings can be large; an effect the other way counts as inactive or inconclusive. On the % scale 0 is the no-effect control and ±100 the full control effect; potency means the concentration at half of the fitted maximal effect.

SMILES	GPT2 inhibitor	FLuc inh	HEK293 tox	hNpr1 antagonist	NIH3T3 tox
Cc1cccc(N2Cc3c(ncnc3N3CCC(N4CCCCC4)CC3)N(C)CC2=O)c1	-1%	.	-1%	.	-29%
COc1ccc(C2(C(=O)NC3CCCc4c3[nH]c3c(Cl)cccc43)CCOCC2)cc1 (configuration not stated)	i	i	45µM*	?	22µM*
Cc1ccccc1Cn1cc(-c2ccncc2)cc1C(=O)N1CCCC(C)C1 (configuration not stated)	3%	i	45µM*	-8%	?
Cc1noc2c(Nc3ccc(C(N)=O)cc3)cc(-c3cccnc3)nc12	i	i	-9%[172 µM]	-8%[70.6 µM]	20µM*
Cc1ccc(-c2cn3c(n2)CO[C@@H](CNC(C)C)C3)cc1	-11%[88.5 µM]	40µM*	?	2%[70.6 µM]	?
CCNc1ncnc2sc3c(c12)CCN(C(=O)NCCOC)C3	i	i	9%	-12%	-12%
CN1Cc2ncnc(NCCc3ccccc3)c2CN(C2CCC2)C1=O	-16%[88.5 µM]	i	63µM*	0%[70.6 µM]	?
CC(C)CN1CCN(C2CCOC3(CCN(C(=O)C4CCOCC4)CC3)C2)CC1 (configuration not stated)	-1%	.	0%	.	-17%
CC1=C[C@@H](CNC(=O)c2cccnc2)[C@H](C(C)C)C[C@H]1CC(=O)N1CCCC1	-2%[88.5 µM]	63µM*	-15%[172 µM]	-12%[70.6 µM]	-10%[138 µM]
O=C1CO[C@H]2CN(c3nccc(C(F)(F)F)n3)C[C@H]2N1Cc1ccc(F)cc1	-10%[88.5 µM]	i	100µM*	-1%[70.6 µM]	?
COc1ccc(-c2ccc3c(c2)C(=O)N2CC[C@H](NC(=O)c4cccs4)[C@H]2C(=O)N3)cc1	1%	25µM*	i	3%	-6%
NC(=O)c1noc2c1CN(c1cc(-c3ccccc3)nc3ccnn13)CC2	i[11.5 µM]	i	45µM*	-21%	?
O=C(Cc1c[nH]c2ncc(-c3cccnc3)cc12)NCc1cccc(F)c1	-1%[88.5 µM]	i	?	-23%[70.6 µM]	25µM*
CN(C(=O)c1ccccc1)C1CCCc2ccccc21 (configuration not stated)	i	i	?	0%[70.6 µM]	?
Cc1cccc(O[C@H]2COCCN(c3nc4ccccc4s3)C2)n1	-4%[88.5 µM]	50µM*	100µM*	-16%[70.6 µM]	?
COc1cccc(-c2nc(N3CCOCC3)cc3c2CN(C)C3=O)c1OC	0%[88.5 µM]	i	?	5%[70.6 µM]	?
COc1ccccc1C(=O)N1CCN(c2ccc3nnc(C)n3n2)CC1	.	.	-17%[172 µM]	.	-29%[138 µM]
COc1cccc(CNC(=O)Cn2c(-c3cccc(Cl)c3)nc(C)c(CCO)c2=O)c1	i	i	22µM*	4%	?
COc1cccc(-c2cc(C3CCN(C(=O)Nc4cc(C)ccc4C)CC3)[nH]n2)c1	i	i	?	-15%	?
CC1=C[C@@H](CNC(=O)c2ccccc2)[C@H](C(C)C)C[C@H]1Cc1nnc(-c2cncn2C)o1	-7%[88.5 µM]	i	79µM*	-15%[70.6 µM]	100µM*
N#Cc1ccc(C(=O)N2CCC(c3n[nH]c(=O)n3-c3ccccc3)CC2)cc1	i	i	1%	3%	-8%
COc1cccc(CN2C[C@@H]3C[C@H]2C(=O)N(Cc2ccccc2)c2ccccc2O3)n1	-2%[88.5 µM]	i	?	-19%[70.6 µM]	?
CC(=O)Nc1cccc(-c2ccnc(-c3nnc(C)n3CCN3CCOCC3)c2)c1	-20%[88.5 µM]	i	-12%[172 µM]	-2%[70.6 µM]	?
Cc1ccc(-n2cc(CN3CCC(CCO)CC3)c(-c3cccc(C)c3)n2)cc1	i	i	?	-13%	?
COc1ccc(NC(=O)N2CCCC(c3noc(COc4ccccc4F)n3)C2)c(C)c1 (configuration not stated)	?	i	?	?	?
SMILES	GPT2 inhibitor	FLuc inh	HEK293 tox	hNpr1 antagonist	NIH3T3 tox
CCOc1ccccc1CN1CCC2(CCN([S+](=O)([O-])c3cccs3)CC2)Oc2ccccc21	i	i	-26%	0%	?
COCCCNC(=O)C1CCCN1Cc1cccc(-c2ccc(C)c(Cl)c2)c1 (configuration not stated)	.	.	?	.	40µM*
COCc1nc(CCNC(=O)CCc2nc(-c3cccc(C)c3)no2)no1	i	.	-2%	.	-11%
O=C(Cc1ccc2c(c1)OCO2)N1CCc2c(n(CCOc3ccccc3)n(-c3ccccc3)c2=O)C1	-11%	i	?	-9%	?
N#Cc1ccc(NC2CC(c3cc(N4CCC(O)C4)ncn3)C2)nc1 (configuration not stated)	i	i	-9%	1%	16µM*
CC1=NS(=O)(=O)N(C)C=C1C(=O)OCc1nc(C2CC2)no1	i	i	-3%	-5%	-3%
O=C(NCc1cccc(C(F)(F)F)c1)c1ccc2nnc(-c3ccoc3)n2c1	i	.	?	.	?
COc1ccc(-c2noc(-c3nc(C(C)C)no3)n2)cc1	i	11µM*	?	-20%	-5%
COc1cc(-c2ccnc(-c3nnc(C)n3C3CCCCC3)c2)ccn1	-5%[88.5 µM]	i	?	-2%[70.6 µM]	-29%[138 µM]
O=C(CCCc1ccccc1)N1CCC(C2CCNC2)CC1 (configuration not stated)	i	35µM*	-19%	1%	1%
O=C(Nc1cc(-c2ccccn2)nn1-c1ccccc1)c1ccc2ccccc2n1	-9%	.	-17%	.	-24%
CNC(=O)CCn1ncc2cc(OC3CCc4cccc(-c5ccccc5F)c43)ccc21 (configuration not stated)	3%[88.5 µM]	i	?	?	50µM*
O=C(Nc1ccc(-c2nnc3n2CCCC3)cc1)c1cnccn1	i	i	5%	4%	i
Cc1cccc2c1O[C@H]1[C@H](C(=O)O)CN(C(=O)c3ncoc3-c3ccccc3)[C@@H]21	.	.	-17%	.	?
c1ccc(CN2CCNc3cc(-c4ccoc4)ncc3C2)cc1	0%[88.5 µM]	?	?	-12%[70.6 µM]	?
CCOc1ccc(C(=O)NCCn2ccn3nc(-c4cc(C)ccc4C)cc3c2=O)cc1	4%	i	?	2%	-25%
COc1ccc(CCNC(=O)c2c(C)noc2-c2ccc(OC(F)(F)F)cc2)cc1	-5%	i	50µM*	-2%	-16%
O=C(Cc1cn2ccsc2n1)NC1CC(c2nnc(CO)n2C2CC2)C1 (configuration not stated)	3%	i	-4%	13%	5%
Cc1ccc(-c2ccc3ncn(Cc4ccccn4)c(=O)c3n2)c(C)c1	2%[88.5 µM]	i	-11%[172 µM]	0%[70.6 µM]	25µM*
COc1ccccc1-c1nc2cnccn2c1NCCC(=O)N1CCc2ccccc21	-28%	i	20µM*	-8%	?
O=C(Cn1ccn2nc3c(c2c1=O)CCCC3)Nc1ccccc1	-6%	i	?	5%	i
O=C(NCCC1=CCCCC1)c1cc2n(n1)CC(c1ccc(Cl)cc1)OC2 (configuration not stated)	?	i	45µM*	?	?
Cc1cnc(CC2CCN(C(=O)Nc3ccc4c(c3)OCCO4)C2)n1C1CC1 (configuration not stated)	?	.	-3%	.	-17%
CC1CCC(NC(=O)c2cc3n(n2)CC(c2ccc4c(c2)OCO4)OC3)CC1 (configuration not stated)	i	i	22µM*	-9%	?
